Data on 56 compounds can be found in paper PMC4336329 (PLoS ONE, 2015).

Each structure is given as a SMILES string. Out of some 310,000 compounds screened, about 14,000 (4.5%) showed an effect of 50% or more. The effect is printed as a negative number. The sample as a whole holds a higher share of strong results than the screen did.
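Also: peak tail current of the secondary pulse compared with the same well before compound.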

human ether-à-go-go-related gene (hERG) potassium channel, sequence (Q12809 whole entry, looked up): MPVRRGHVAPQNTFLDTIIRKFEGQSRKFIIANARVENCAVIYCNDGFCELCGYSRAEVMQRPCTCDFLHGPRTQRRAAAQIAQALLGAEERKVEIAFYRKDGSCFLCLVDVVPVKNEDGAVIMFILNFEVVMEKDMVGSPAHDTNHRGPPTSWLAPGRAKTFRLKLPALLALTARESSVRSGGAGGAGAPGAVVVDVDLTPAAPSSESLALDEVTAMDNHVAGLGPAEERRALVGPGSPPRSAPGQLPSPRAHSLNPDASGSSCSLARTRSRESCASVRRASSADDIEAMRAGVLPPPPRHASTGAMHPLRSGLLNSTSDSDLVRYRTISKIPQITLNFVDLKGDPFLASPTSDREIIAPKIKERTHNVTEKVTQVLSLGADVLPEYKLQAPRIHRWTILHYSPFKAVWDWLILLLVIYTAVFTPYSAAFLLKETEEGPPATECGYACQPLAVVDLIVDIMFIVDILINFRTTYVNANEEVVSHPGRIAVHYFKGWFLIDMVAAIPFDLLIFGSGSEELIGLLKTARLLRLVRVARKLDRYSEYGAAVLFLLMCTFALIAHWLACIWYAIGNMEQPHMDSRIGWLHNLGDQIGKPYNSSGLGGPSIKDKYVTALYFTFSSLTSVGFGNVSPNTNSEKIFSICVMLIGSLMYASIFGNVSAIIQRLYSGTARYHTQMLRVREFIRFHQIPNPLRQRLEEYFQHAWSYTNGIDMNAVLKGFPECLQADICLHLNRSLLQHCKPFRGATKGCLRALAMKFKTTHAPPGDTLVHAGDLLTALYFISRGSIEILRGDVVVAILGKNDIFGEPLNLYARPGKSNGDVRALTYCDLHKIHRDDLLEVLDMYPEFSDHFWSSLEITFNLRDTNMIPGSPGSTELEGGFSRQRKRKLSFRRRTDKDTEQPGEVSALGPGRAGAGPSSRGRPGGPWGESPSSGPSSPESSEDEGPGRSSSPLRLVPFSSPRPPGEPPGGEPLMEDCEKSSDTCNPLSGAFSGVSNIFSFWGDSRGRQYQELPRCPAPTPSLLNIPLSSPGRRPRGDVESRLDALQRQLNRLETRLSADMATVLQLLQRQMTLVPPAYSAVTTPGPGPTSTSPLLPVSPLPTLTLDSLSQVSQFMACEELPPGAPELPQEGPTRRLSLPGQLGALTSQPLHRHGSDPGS

This assay addresses human ether-à-go-go-related gene (hERG) potassium channel (human, UniProt Q12809). Nature of the assay: primary screen, population patch clamp on CHO cells stably expressing hERG; higher = less effect of the substance.
On to `COc1ccccc1NC(=O)/C=C/c1ccc2c(c1)OCO2`, for which the “hERG current change (%, negative = inhibition) at 10uM” value is recorded as -8.32%.
The same measure for `CC(=O)N=c1c(C#N)cc2c(=O)n3ccccc3nc2n1Cc1ccccc1`: -40.2%; for `O=C(Nc1cccnc1)c1cccc(S(=O)(=O)N2CCc3ccccc32)c1`: 11%.
Then `CCOc1cc(C)c(Cl)cc1S(=O)(=O)n1nnc2ccccc21`, with 6.52%; and `Cc1cc(NC(=O)C23CC4CC(C2)CC(n2cnc([N+](=O)[O-])n2)(C4)C3)no1`, with -32.4%; and `COc1ccc2ccccc2c1-c1sc(Nc2ccccc2)n[n+]1-c1ccc(F)cc1.[Cl-]`, with -57.4%.
Turning to `CCOc1ccc(OCC)c(S(=O)(=O)N2CCCCC2C)c1` (centres unmarked), the “hERG current change (%, negative = inhibition) at 10uM” value is listed as -52.2%.
Turning to `CCOC(=O)C1CCCN(C(=O)/C=C/c2ccc([N+](=O)[O-])cc2)C1` (centres unmarked), the “hERG current change (%, negative = inhibition) at 10uM” value was -64.8%.
`CCC(C)Nc1nc(-c2ccccn2)nc2ccccc12` (centres unmarked): the “hERG current change (%, negative = inhibition) at 10uM” value is given as -50.2%.
The same measure for `COc1ccc(CN2CCC(Oc3ccc(C(=O)N4CCCCC4)cc3)CC2)cc1C`: -45.7%; for `Cc1cc(N2CCN(C(=O)c3ccco3)CC2)c2ccccc2n1`: -71.8%.
Then `CCOC(=O)Cn1cnc2c(cnn2-c2ccc(Cl)cc2)c1=O`, with -4.32%; and `COc1ccc(NC(=O)c2cccc(C#N)c2)cc1NS(=O)(=O)c1ccc(F)cc1`, with 8.63%; and `CN1CCN(c2nc3c(c(=O)n(C)c(=O)n3C)n2Cc2cccc3ccccc23)CC1`, with -5.1%.
The same measure for `c1ccc(Cc2noc(CN3CCN(CCOc4ccccc4)CC3)n2)cc1`: -40.9%; for `Cc1ccc(CN2CCN(/N=C/c3ccc(C(=O)O)cc3)CC2)cc1`: 5.6%.
Regarding `COc1ccc(C2CC(c3ccc(F)cc3)n3nc(NS(C)(=O)=O)nc3N2)cc1` (centres unmarked), the “hERG current change (%, negative = inhibition) at 10uM” value was 8.06%.
The same measure for `CCOC(=O)c1cnc2ccccc2c1Nc1ccc2c(c1)OCCO2`: -12.3%; for `Cc1ccc(/C=C2\SC(=S)N(c3cccnc3)C2=O)cc1`: 18.9%.
`Oc1ccc(C(=S)N2CCN(Cc3ccccc3)CC2)cc1`: the “hERG current change (%, negative = inhibition) at 10uM” value stood at -5.46%.
`Cc1ccc(Oc2ncnc(N)c2[N+](=O)[O-])cc1C`: the “hERG current change (%, negative = inhibition) at 10uM” value is 31.8%.
`O=C(O)COc1cccc2nsnc12`: the “hERG current change (%, negative = inhibition) at 10uM” value is 4.42%.
For the compound `CC(=O)Nc1cc(C(=O)O)ccc1S(=O)(=O)c1ccc(C)cc1`, the “hERG current change (%, negative = inhibition) at 10uM” value was 6.18%.
As to `CC(C)c1ccc(Nc2nnc(SCC(=O)Nc3ncc(S(=O)(=O)c4ccc([N+](=O)[O-])cc4)s3)s2)cc1`, the “hERG current change (%, negative = inhibition) at 10uM” value was 13.8%.
As to `Fc1ccccc1-c1[nH]ncc1-c1nnnn1-c1ccccc1`, the “hERG current change (%, negative = inhibition) at 10uM” value amounted to 5.39%.
The same measure for `O=C(c1cc(C2CC2)on1)N1CCN(c2ccccc2)CC1`: -14.1%; for `Cc1c(C)c2cc(Cl)c(OCC(=O)N3C[C@H]4C[C@@H](C3)c3cccc(=O)n3C4)cc2oc1=O`: 1.78%.
Then `COc1cc(CNC(=O)CCn2nc(C)c3c(C)n(-c4ccccc4)nc3c2=O)cc(OC)c1OC`, with 12%; and `O=C(c1ccc(COc2ccccc2Cl)o1)N1CCN(c2ccccc2)CC1`, with -24.1%; and `CCOc1ccccc1NC(=O)C1C2CCC3C(CCC21)C3(Cl)Cl` (centres unmarked), with -13.4%.
The same measure for `CCN1CCN(c2nc(-c3ccccc3Cl)nc3ccccc23)CC1.Cl`: -69.9%; for `COc1ccc(C2c3ccc4ccccc4c3Oc3ncn(CCCO)c(=N)c32)cc1` (centres unmarked): -71.6%; for `CCN(CC)CCOC(=O)c1ccc(NC(=O)/C=C/c2cccs2)cc1.Cl`: -76.3%.
With `Cc1ccc2nc3c(c(N)c2c1)CCN3c1ccccc1.O=C(O)C(=O)O`, the “hERG current change (%, negative = inhibition) at 10uM” value is recorded as -35.4%.
The same measure for `O=C(Nc1c2c(nn1-c1ccccc1)CS(=O)C2)c1ccc(Br)o1` (centres unmarked): 1.07%.
As for `CCC(=O)c1ccc(N2CCCC2)c(F)c1`, the “hERG current change (%, negative = inhibition) at 10uM” value is on record as 6.95%.
Take `CCOC(=O)SC1=N/C(=C\c2ccc(N(C)C)cc2)C(=O)S1`: the “hERG current change (%, negative = inhibition) at 10uM” value turned out to be 14.9%.
As for `Cc1cccc(C(=O)O/N=C2\CCS(=O)(=O)c3sccc32)c1`, the “hERG current change (%, negative = inhibition) at 10uM” value is 1.16%.
Regarding `CC1CCCCN1CC(=O)Nc1ccc(Oc2ccccc2)cc1.Cl` (centres unmarked), the “hERG current change (%, negative = inhibition) at 10uM” value was -50.7%.
Then `COc1cccc(-c2nnn(CC(=O)O)n2)c1`, with 9.1%.
For the compound `OC(COc1ccc2cc(Br)ccc2c1)CN1CCN(c2ccccn2)CC1` (centres unmarked), the “hERG current change (%, negative = inhibition) at 10uM” value is 1.85%.
In the case of `Cc1cc2oc(C(=O)Nc3c(C)n(C)n(-c4ccccc4)c3=O)c(C)c2cc1C`, the “hERG current change (%, negative = inhibition) at 10uM” value came to -24%.
`CCNC(=S)N1CCN(c2ccc([N+](=O)[O-])cc2)CC1`: the “hERG current change (%, negative = inhibition) at 10uM” value is -64.5%.
In the case of `COc1ccccc1NC(=O)Cn1c(C)cc(=O)c2cccc(OC)c21`, the “hERG current change (%, negative = inhibition) at 10uM” value is -33.3%.
Consider `CC1CN(S(=O)(=O)c2cccc(C(=O)NCCCn3ccnc3)c2)CC(C)O1.Cl` (centres unmarked), for which the “hERG current change (%, negative = inhibition) at 10uM” value came to 6.18%.
Then `C[n+]1cn(Cc2cc(Cl)ccc2OC(F)F)c2ccccc21.[Br-]`, with 2.96%; and `O=C(COC(=O)CNC(=O)c1ccco1)Nc1ncc(Cl)cc1Cl`, with 7.02%.
The same measure for `O=C(Nc1ccc2ccccc2c1)N1CCCN(CCOc2ccccc2)CC1`: -66%.
`CCn1c(SCC(=O)Nc2ccc3c(c2)OCCO3)nnc1-c1ccncc1`: the “hERG current change (%, negative = inhibition) at 10uM” value was 0.979%.
In the case of `NNC(=O)c1cc2c(s1)-c1cc(Cl)ccc1SC2`, the “hERG current change (%, negative = inhibition) at 10uM” value was 10.3%.
The same measure for `COc1ccc(CNC(=S)NCc2ccc(OC(C)C)cc2)cc1`: -3.86%.
`COCCN1C=C2C(=O)C(C)(OC(=O)C3CCCC3)C(=O)C=C2C=C1c1ccsc1` (centres unmarked): the “hERG current change (%, negative = inhibition) at 10uM” value is recorded as -6.22%.
Then `Nn1c(SCC(=O)Nc2ccc(S(N)(=O)=O)cc2)nnc1C(F)(F)F`, with 0.037%; and `Cc1ccc2c(C(=O)CN3CCCC(C)C3)c(C)[nH]c2c1` (centres unmarked), with -14.8%; and `O=C(Nc1ccc2nc3ccccc3nc2c1)c1ccc(Br)cc1`, with 17.9%.
`N#Cc1ccc(C(=O)Nc2ccc(S(=O)(=O)NC3=NCCCCC3)cc2)cc1`: the “hERG current change (%, negative = inhibition) at 10uM” value amounted to -1.54%.
